# Results published in PubChem BioAssay AID686933 (National Center for Advancing Translational Sciences (NCATS), 2013).
# Inconclusive results are not listed. Active and inactive are the calls of the source. The call rests on the fitted dose curve; in most records, active means well fitted inhibition curve with a large enough effect; inconclusive means small, poorly fitted or top-dose-only effect; inactive means flat fitted curve, though single readings scatter.
# Target: Luciferin 4-monooxygenase (Photinus pyralis) (UniProt P08659)
# Experiment: qHTS screen for small molecules that inhibit ELG1-dependent DNA repair: SAR in Biochemical Luciferin Assay
# Details: purified firefly luciferase, luciferin luminescence counter-screen; series mostly up to 57.5 µM
# Excerpt: Cancer cells divide rapidly compared to normal cells in the body. During cell division, cancer cells need to duplicate their genome by DNA replication. The failure of genome duplication leads to cancer cells' death. Therefore, inhibitors of DNA replication could specifically kill cancer cells. Based on this concept, many chemotherapeutic agents were developed and have been used to treat cancer patients. However, there are a limited number of agents available in the clinical setting, and some of those that do exist have low efficacy and severe side effects. Therefore, if we can find the compounds that effectively block DNA replication either by directly damaging DNA or by inhibiting other cellular mechanisms, the options for cancer treatment will be broadened. With this in mind, we developed a quantitative high-throughput ELG1-luciferase reporter gene assay. Small molecules that specifically block ELG1 function in response to DNA damage can be identified by monitoring the suppression of luciferase activity. Since ELG1 defines a pathway for repairing DNA damage, agents blocking ELG1 function can be used to sensitize cancer cells to chemotherapeutic agents whose mechanism of action involves the induction of DNA damage. This counter assay is a luciferase assay, that following treatment with putative ELG1 antagonists, aims to eliminate luciferase enhancers/inhibitors. NIH Molecular Libraries Probe Production Network [MLPCN] NIH Chemical Genomics Center [NCGC] MLPCN Grant: R03 MH092164 Assay Provider: Kyungjae Myung, NHGRI, NIH
# 3 uL of substrate reagent will be pipetted into each well in 1536-well white, solid-bottom plates using a FRD dispenser, followed by addition of 23 nL of DMSO or compounds by pintool. After compound addition, 1 µL of luciferase will be added into the wells. The plates will be read in a ViewLux CCD-based plate reader.
row,SMILES,outcome
1,COc1cc2c(cc1OC)[C@@H]1C(=O)c3ccc4c(c3OC1CO2)CC(C(C)C)O4 (some centres undefined),inactive
2,C[C@@H]1C[C@H]2CC[C@H](O2)[C@H](C)C(=O)O[C@@H](C)C[C@@H]2CC[C@@H](O2)[C@@H](C)C(=O)O[C@H](C)C[C@H]2CC[C@H](O2)[C@H](C)C(=O)O[C@@H](C)C[C@@H]2CC[C@@H](O2)[C@@H](C)C(=O)O1,inactive
3,C[C@@H]1C[C@@H]2[C@H]([C@H]3C=C(COC(=O)c4ccccc4)[C@@H](O)[C@]4(O)[C@@H](O)C(OC(=O)c5ccccc5)=C[C@@]14C3=O)C2(C)C,inactive
4,CN[C@@H]1C[C@@]2(C)O[C@@H]([C@@H]1OC)n1c3ccccc3c3c4c(c5c6ccccc6n2c5c31)C(=O)NC4,inactive
5,CCCCCC1C(=O)O[C@H](C)[C@@H](NC(=O)c2cccc(NC=O)c2O)C(=O)OC(C)C1OC(=O)CC(C)C (some centres undefined),inactive
6,CCCCCCCCCCCCCC(=O)O[C@@H]1[C@@H](C)[C@@]2(O)[C@H](C=C(CO)C[C@]3(O)C(=O)C(C)=C[C@@H]23)[C@@H]2C(C)(C)C12OC(C)=O (some centres undefined),inactive
7,COC[C@H]([C@@H](O)[C@@H](O)C(=O)NCC[C@@H](C)c1nc(/C=C/C[C@H]2OC3(C[C@H](O)[C@H]2C)OC([C@@H](C[C@@H](O)[C@@H](C)[C@@H](O)[C@@H](C)/C=C(C)/C(C)=C/C=C/C(C)=C\C#N)OC)[C@@H](OP(=O)(O)O)C3(C)C)co1)N(C)C (some centres undefined),inactive
8,COc1cc2c(cc1OC)C1C(=O)c3c(cc4c(c3O)C=CC(C)(C)O4)OC1CO2 (centres undefined),inactive
9,CO/C1=C\C(C)=C\[C@@H](C)[C@@H](O)[C@H](C)C/C(C)=C/C=C/[C@H](OC)[C@H]([C@@H](C)[C@@H](O)[C@H](C)[C@H]2C[C@@H](O)[C@H](C)[C@@H](C(C)C)O2)OC1=O,inactive
